Test results: PubChem BioAssay (EPA / NIEHS)
Inconclusive results are not listed. Active and inactive are the calls of the source. How the source made its calls: active means hit-call score of the fitted dose curve at least 0.9, where 1 is the maximum; inconclusive means response in the unintended direction; inactive means score below 0.9.

What was measured:
[1] = Tanguay_ZF_120hpf_YSE_legacy: (Legacy) Oregon State University Tanguay Lab 120 Hour Post-fertilization zebrafish Assay for Yolk Sac Edema (AID 2283634)
Outline: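 Dechorionated Tropical 5D wild-type zebrafish embryos were exposed statically, one per well, from 6 to 120 hpf at 28C in 0.64% DMSO. Yolk sac edema was scored present/absent by brightfield at 120 hpf, and dead embryos were excluded.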

[2] = Tanguay_ZF_120hpf_AXIS_legacy: (Legacy) Oregon State University Tanguay Lab 120 Hour Post-fertilization zebrafish Assay for Body Axis Malformation (AID 2283635)
Procedure: Tanguay_ZF_120hpf_legacy is a whole embryo, multiplexed endpoint assay using zebrafish larvae exposed for 120 hours post fertilization on a 96-well plate.Tanguay_ZF_120hpf_AXIS_legacy is one of one assay component(s) measured or calculated from the Tanguay_ZF_120hpf_legacy assay. It is designed to make measurements of zebrafish development as detected with brightfield microscopy of developing zebrafish embryos.Data from the assay component Tanguay_ZF_120hpf_AXIS_legacy was analyzed into 1 assay endpoints. This assay endpoint, Tanguay_ZF_120hpf_AXIS_legacy, was analyzed in the positive analysis fitting direction relative to DMSO as the negative control and baseline of activity. […]
Zebrafish husbandry: Tropical 5D wild-type adult zebrafish were housed in at an approximate density of 1000 per 100 gallon tank at the Sinnhuber Aquatic Research Laboratory, Oregon State University, Corvallis, OR. […] At 24 hpf, embryos were assessed for photomotor response using a custom photomotor response analysis tool (PRAT) and for developmental toxicity endpoints (MO24: mortality at 24 hpf, DP: developmental progression, SM: spontaneous movement, and NC: notochord distortion). At 120 hpf, locomotor activity was measured using Viewpoint Zebralab and assessed for 18 endpoints. […] If mortality occurred for an embryo (at either 24 or 120 hpf), the non-mortality endpoints were not measured.

[3] = Tanguay_ZF_120hpf_EYE_legacy: (Legacy) Oregon State University Tanguay Lab 120 Hour Post-fertilization zebrafish Assay for Eye Malformation (AID 2283636);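 further: binary presence or absence of eye malformation scored by brightfield in 120 hpf larvae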
Outline: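 5D wild-type embryos, pronase-dechorionated at 4 hpf; static exposure 6–120 hpf, 28C, dark; DMSO 0.64% final; 5uM trimethyltin chloride positive control. Binary eye-defect scoring at 120 hpf; dead embryos not scored.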

[4] = Tanguay_ZF_120hpf_SNOU_legacy: (Legacy) Oregon State University Tanguay Lab 120 Hour Post-fertilization zebrafish Assay for Snout Malformation (AID 2283637)
Outline: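 Binary brightfield scoring of snout malformation at 120 hpf. Dechorionated 5D wild-type embryos, one per well, static exposure from 6 hpf at 28C, sealed and dark; final DMSO 0.64% (vol/vol), DMSO as baseline; 5uM trimethyltin chloride positive control.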

[5] = Tanguay_ZF_120hpf_JAW_legacy: (Legacy) Oregon State University Tanguay Lab 120 Hour Post-fertilization zebrafish Assay for Jaw Malformation (AID 2283638)
Outline: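 Dechorionated Tropical 5D wild-type zebrafish embryos, one per well, exposed statically from 6 hpf to 120 hpf at 28C in 0.64% DMSO. Jaw malformation was scored by brightfield microscopy as present or absent. It was not scored in dead embryos.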

[6] = Tanguay_ZF_120hpf_OTIC_legacy: (Legacy) Oregon State University Tanguay Lab 120 Hour Post-fertilization zebrafish Assay for Otic Vesicle Malformation (AID 2283639)
Outline: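 Statically exposed wild-type 5D zebrafish embryos, kept sealed and dark at 28C through 120 hours post fertilization, were examined by brightfield microscopy for otic vesicle defects. Responses were recorded as present or absent and analysed relative to DMSO.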

[7] = Tanguay_ZF_120hpf_PE_legacy: (Legacy) Oregon State University Tanguay Lab 120 Hour Post-fertilization zebrafish Assay for Pericardial Edema (AID 2283640)
Outline: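 Tropical 5D wild-type zebrafish embryos were statically exposed until 120 hpf at 28C, with 0.64% DMSO final. Pericardial edema was scored by brightfield as present or absent; endpoints were not scored in dead embryos.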

[8] = Tanguay_ZF_120hpf_BRAI_legacy: (Legacy) Oregon State University Tanguay Lab 120 Hour Post-fertilization zebrafish Assay for Brain Malformation (AID 2283641)
Outline: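 Tropical 5D wild-type zebrafish embryos exposed statically until 120 hpf at 28C, 0.64% DMSO final, sealed and dark. Brain malformation scored present/absent by brightfield at 120 hpf; dead embryos excluded. Trimethyltin chloride 5uM positive control.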

[9] = Tanguay_ZF_120hpf_SOMI_legacy: (Legacy) Oregon State University Tanguay Lab 120 Hour Post-fertilization zebrafish Assay for Somite Malformation (AID 2283647)
Outline: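 Dechorionated Tropical 5D wild-type zebrafish embryos, one per well from 6 hpf, statically exposed at 28C to 120 hpf in 0.64% DMSO; somite malformation scored present/absent by brightfield; trimethyltin 5 uM positive control; dead embryos not scored.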

[10] = Tanguay_ZF_120hpf_PFIN_legacy: (Legacy) Oregon State University Tanguay Lab 120 Hour Post-fertilization zebrafish Assay for Pectoral Fin Malformation (AID 2283648);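 further: each larva judged yes or no for fin defect by brightfield with dead larvae skipped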
Outline: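 Binary pectoral fin malformation call at 120 hpf by brightfield microscopy; 5D wild-type zebrafish, chorion removed at 4 hpf, one embryo per well from 6 hpf, static exposure at 28C; DMSO (0.64% final) as baseline.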

Measured: outcome

O=C(O)c1ccc([N+](=O)[O-])cc1
inactive: [1] | [2] | [3] | [4] | [5] | [6] | [7] | [8] | [9] | [10]
